{
  "source": "PubChem BioAssay (NCI)",
  "note": "The panel holds about 83,000 compounds, 20% with a hit somewhere; the sample as a whole holds those more often.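 Interpretation: 100, growth as untreated; towards 0, rising growth inhibition; 0, no net growth; 0 to -100, cell death. Compounds scoring below 10 were considered active.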 A number with no mark means an inactive call. The source made the active and inactive calls.",
  "data": [
    {"tested_on": "RPMI-8226 leukemia", "experiment": "NCI-60 one-dose screen, 48 h (100 = growth as untreated, 0 = no growth, -100 = all killed)", "settings": "10 µM", "values": [
      {"smiles": "COc1ccc(-c2nc(-c3nc4ccc(Cl)cc4[nH]3)c3ccccn23)cc1", "growth": "49.3%"},
      {"smiles": "O=C(O)c1ccc(P(=O)(O)O)c([N+](=O)[O-])c1", "growth": "102%"},
      {"smiles": "COc1ccc2c(c1)N(CCO)C1=C(C(=O)OC1)C2c1ccc(OC)c(OC)c1", "note": "(centres undefined)", "growth": "62.9%"},
      {"smiles": "CC(=O)O[C@]1(C)CC[C@H]2[C@H](CNCCc3ccc(Cl)cc3)C(=O)O[C@@H]2C2=C(C)C(=O)C[C@H]21", "growth": "64.7%"},
      {"smiles": "COc1ccc(Cl)cc1-n1nnc(-c2nc3ccccc3[nH]2)c1N", "growth": "53.9%"},
      {"smiles": "O=C1/C(=C\\c2ccc(F)cc2)CN(C(=O)c2ccccc2)C/C1=C\\c1ccc(F)cc1", "growth": "-19.5% (active)"},
      {"smiles": "CCC(=O)N1C/C(=C/c2ccc(Cl)cc2)C(=O)/C(=C/c2ccc(Cl)cc2)C1", "growth": "-37% (active)"},
      {"smiles": "COc1cc(C2CC(c3ccc(Nc4ccnc5cc(Cl)ccc45)cc3)=NN2c2ccc(Cl)cc2)cc(OC)c1OC", "note": "(centres undefined)", "growth": "44.7%"},
      {"smiles": "COc1cc(NC(=O)CCSc2nc3ccc(C)cc3c(=O)n2Cc2ccccc2)cc(OC)c1OC", "growth": "83.8%"},
      {"smiles": "COc1cc(Nc2ncnc(Nc3ccc4c(n3)NC(=O)C(C)(C)O4)n2)cc(OC)c1OC", "growth": "20.6%"},
      {"smiles": "C[C@@H]1C=C2C(=O)O[C@@H]3CC[C@H](C1)[C@]23O", "growth": "75.8%"},
      {"smiles": "N#CCCN1C/C(=C/c2ccc(Cl)cc2)C(=O)/C(=C/c2ccc(Cl)cc2)C1", "growth": "-15.5% (active)"},
      {"smiles": "Cc1[nH]nc2c1C(c1cnn(C)c1)C(C#N)=C(N)O2", "note": "(centres undefined)", "growth": "99.3%"},
      {"smiles": "O=C(Nc1nc2ccc(F)cc2s1)c1cc(-c2ccc(F)cc2)n2nc(-c3ccccc3)cc2n1", "growth": "97.7%"},
      {"smiles": "COc1ccc(-c2nc(-c3nc4cc(Cl)c(Cl)cc4[nH]3)c3ccccn23)cc1", "growth": "49.9%"},
      {"smiles": "Cc1ccc(CC#N)cc1C", "growth": "134%"},
      {"smiles": "O=C1/C(=C\\c2ccc(Cl)cc2)CN(C(=S)Nc2ccccc2)C/C1=C\\c1ccc(Cl)cc1", "growth": "-29.8% (active)"},
      {"smiles": "C#Cc1ccc(-n2c(/C=C/c3ccc4ccccc4n3)nc3ncccc3c2=O)cc1", "growth": "-27.7% (active)"},
      {"smiles": "N#CCCN1C/C(=C/c2ccccc2)C(=O)/C(=C/c2ccccc2)C1", "growth": "-14.4% (active)"},
      {"smiles": "CCC(=O)N1C/C(=C/c2ccc(OC)cc2)C(=O)/C(=C/c2ccc(OC)cc2)C1", "growth": "-15.8% (active)"},
      {"smiles": "Cc1ccc(C)c(C(O)(c2cc(C)ccc2C)C2(O)CCCCC2)c1", "growth": "89.7%"},
      {"smiles": "O=C1/C(=C\\c2ccc(F)cc2)CN(C(=O)c2ccc([N+](=O)[O-])cc2)C/C1=C\\c1ccc(F)cc1", "growth": "-13.3% (active)"},
      {"smiles": "CC(=O)OCc1cc(-c2nc3ccccc3[nH]c2=O)nn1-c1ccc(Cl)cc1", "growth": "89.1%"},
      {"smiles": "O=C1/C(=C\\c2ccc(Cl)cc2)CN(C(=O)c2ccccc2)C/C1=C\\c1ccc(Cl)cc1", "growth": "-25% (active)"},
      {"smiles": "CC(C)(C)c1cc(Br)cc(C(C)(C)C)c1O", "growth": "93.9%"},
      {"smiles": "C#Cc1ccc(-n2c(/C=C/c3ccc(C(F)(F)F)cc3)nc3ncccc3c2=O)cc1", "growth": "-9.89% (active)"},
      {"smiles": "CC/C(=C(/c1ccc(OCCN(C)C)cc1)c1ccc(OC(=O)CCCCC(=O)c2c(C)[nH]c(/C=C3\\N=C(c4ccc[nH]4)C=C3OC)c2C)cc1)c1ccccc1", "growth": "25.4%"},
      {"smiles": "CSc1nn(-c2ccccc2)c2ncnc(Oc3ccccc3)c12", "growth": "84.5%"},
      {"smiles": "COc1cc(/C=C\\c2cc(OC)c(OC)c(OC)c2)cc(NS(=O)(=O)c2ccc(Cl)cc2)c1OC", "growth": "9.59% (active)"},
      {"smiles": "COc1ccc(/C=C2/CN(CCC#N)C/C(=C\\c3ccc(OC)cc3)C2=O)cc1", "growth": "-17.2% (active)"},
      {"smiles": "c1ccc(CP(Cc2ccccc2)c2ccccc2)cc1", "growth": "92.7%"},
      {"smiles": "COc1ccc(-c2nc(-c3nc4cc(Cl)c(F)cc4[nH]3)c3ccccn23)cc1", "growth": "8.97% (active)"},
      {"smiles": "Cc1nc2ccccc2c(N)c1-c1cc(C)c2c(C)nc3ccccc3c2n1", "growth": "-40.9% (active)"},
      {"smiles": "CC1(C)CCC(=NNC(N)=S)CC1", "growth": "103%"},
      {"smiles": "Nc1nc(Nc2ccccc2)n[nH]1", "growth": "97%"},
      {"smiles": "CCOC(=O)N1C/C(=C/c2ccc(OC)cc2)C(=O)/C(=C/c2ccc(OC)cc2)C1", "growth": "-14.8% (active)"},
      {"smiles": "CC(=O)n1c(-c2ccc(Cl)c(Cl)c2)cn(-c2ccc(Cl)cc2)c1=O", "growth": "-10.9% (active)"},
      {"smiles": "N=C(N)c1ccc(-c2ccc(-c3ccco3)o2)cc1", "growth": "25.3%"},
      {"smiles": "COc1ccc(/C=C/C(C)=N/OCC(=O)O)cc1", "growth": "102%"}
    ]}
  ]
}
